Test results: PubChem BioAssay (NCATS)
Results filed as inconclusive are left out. The source made the active and inactive calls. Unless noted, calls come from the whole dose curve; as a rule, active = well fitted curve in the direction sought with a large enough effect; inconclusive = small, poorly fitted or top-dose-only effect, or another doubt; inactive = no such curve, though single readings can be large; an effect the other way counts as inactive or inconclusive.

Key:
[1] = qHTS for differential inhibitors of proliferation of Plasmodium falciparum line D10 (AID 1877); conditions: series mostly up to 28.7 µM;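 note: parasites grown with compound for 72 h before DNA staining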
[2] = qHTS for differential inhibitors of proliferation of Plasmodium falciparum line Dd2 (AID 1882); conditions: Potency: Plasmodium falciparum Dd2 proliferation inhibition; series mostly up to 28.7 µM; note: nearly all actives have a fitted effect of over 65% in size
How it was run: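 SYBR Green DNA fluorescence (ex 485, em 535 nm) after overnight lysis quantifies parasite growth; compound exposure lasted 72 h at 37 C on infected red cells at 2.5% hematocrit, 0.3% parasitemia (final). Artemisinin 0.29 uM and vehicle wells define normalization.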

[3] = qHTS for differential inhibitors of proliferation of Plasmodium falciparum line HB3 (AID 1886); conditions: Potency: Plasmodium falciparum HB3 proliferation inhibition; series mostly up to 28.7 µM;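 note: parasites grown with compound for 72 h before SYBR Green readout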
[4] = biological target: Ferritin light chain (Equus caballus) (UniProt P02791); test: qHTS Validation Assay for Identification of Novel General Anesthetics (AID 2323); conditions: horse apoferritin, anesthetic-site fluorescent probe displacement; series mostly up to 76.9 µM
Chain of Ferritin light chain (Equus caballus) (P02791 2-175 limits assumed): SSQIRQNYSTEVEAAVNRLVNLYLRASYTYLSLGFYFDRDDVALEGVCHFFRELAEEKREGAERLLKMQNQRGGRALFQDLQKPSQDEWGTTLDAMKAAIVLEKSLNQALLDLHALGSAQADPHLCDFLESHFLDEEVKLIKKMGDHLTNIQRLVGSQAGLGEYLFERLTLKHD
How it was run: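 Apoferritin from horse spleen (10 uM) was mixed with 1-aminoanthracene at 50% saturation in PBS, then compounds were added. After 10 min at room temperature, fluorescence was read (ex 380 nm, em 535 nm) and normalized to free-probe and complex controls.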

[5] = qHTS Assay for Modulators of Human Peripheral Myelin Protein 22 (PMP22) Expression/Activity (AID 1967; active = well fitted curve in the direction sought with a large enough effect in the signal ratio; the % refers to the signal ratio); conditions: Cell-based PMP22 reporter, dual-color luciferase ratio, 0% = compound-free control cells, mouse Pmp22 promoter in mouse Schwann cells; series mostly up to 115 µM
How it was run: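 Quantitative HTS in a mouse Schwann cell line expressing dual click beetle luciferases: Pmp22 promoter (green) and control EF-alpha promoter (red). After 24h treatment, corrected green/red signal ratio gave %Activity relative to untreated cells.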

[6] = biological target: ATP-dependent DNA helicase Q1 (Homo sapiens) (UniProt P46063); test: qHTS Validation Assay for Inhibitors of RecQ-Like Dna Helicase 1 (RECQ1) (AID 2353); conditions: recombinant RECQ1 helicase DNA unwinding assay; series mostly up to 25.6 µM
Chain of ATP-dependent DNA helicase Q1 (Homo sapiens) (P46063 whole entry, looked up): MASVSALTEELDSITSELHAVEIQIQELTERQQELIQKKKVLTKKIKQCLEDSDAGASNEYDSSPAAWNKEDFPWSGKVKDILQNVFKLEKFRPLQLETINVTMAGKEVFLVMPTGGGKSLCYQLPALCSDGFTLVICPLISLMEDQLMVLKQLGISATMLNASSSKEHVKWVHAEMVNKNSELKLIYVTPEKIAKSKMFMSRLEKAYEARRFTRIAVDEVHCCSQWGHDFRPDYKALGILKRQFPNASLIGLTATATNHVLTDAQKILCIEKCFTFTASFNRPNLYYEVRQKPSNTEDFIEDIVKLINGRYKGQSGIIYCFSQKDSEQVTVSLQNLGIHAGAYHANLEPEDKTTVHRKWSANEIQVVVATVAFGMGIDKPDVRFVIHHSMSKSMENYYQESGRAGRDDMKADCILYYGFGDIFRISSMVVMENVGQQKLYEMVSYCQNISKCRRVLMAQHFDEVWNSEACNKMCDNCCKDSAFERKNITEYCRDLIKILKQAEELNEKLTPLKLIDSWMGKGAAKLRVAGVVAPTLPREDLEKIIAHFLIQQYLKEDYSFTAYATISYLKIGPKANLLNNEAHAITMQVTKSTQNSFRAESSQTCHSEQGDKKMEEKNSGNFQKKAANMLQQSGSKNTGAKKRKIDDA
How it was run: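 RECQ1T1 50 nM; forked duplex (20 bp + 30-nt ss tails) 200 nM, ATP 2 mM final; pH 8.0, 2 mM MgCl2, 2.5 ug/ml poly(dI-dC); 15 min compound preincubation; discontinuous kinetic read over 2 h at RT.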

[7] = biological target: RecQ-like DNA helicase BLM (Homo sapiens) (UniProt P54132); test: qHTS Validation Assay for Inhibitors of Bloom's syndrome helicase (BLM) (AID 2364); conditions: BLM helicase DNA unwinding, fluorescence, in vitro; series mostly up to 57.1 µM
Chain of RecQ-like DNA helicase BLM (Homo sapiens) (P54132 whole entry, looked up): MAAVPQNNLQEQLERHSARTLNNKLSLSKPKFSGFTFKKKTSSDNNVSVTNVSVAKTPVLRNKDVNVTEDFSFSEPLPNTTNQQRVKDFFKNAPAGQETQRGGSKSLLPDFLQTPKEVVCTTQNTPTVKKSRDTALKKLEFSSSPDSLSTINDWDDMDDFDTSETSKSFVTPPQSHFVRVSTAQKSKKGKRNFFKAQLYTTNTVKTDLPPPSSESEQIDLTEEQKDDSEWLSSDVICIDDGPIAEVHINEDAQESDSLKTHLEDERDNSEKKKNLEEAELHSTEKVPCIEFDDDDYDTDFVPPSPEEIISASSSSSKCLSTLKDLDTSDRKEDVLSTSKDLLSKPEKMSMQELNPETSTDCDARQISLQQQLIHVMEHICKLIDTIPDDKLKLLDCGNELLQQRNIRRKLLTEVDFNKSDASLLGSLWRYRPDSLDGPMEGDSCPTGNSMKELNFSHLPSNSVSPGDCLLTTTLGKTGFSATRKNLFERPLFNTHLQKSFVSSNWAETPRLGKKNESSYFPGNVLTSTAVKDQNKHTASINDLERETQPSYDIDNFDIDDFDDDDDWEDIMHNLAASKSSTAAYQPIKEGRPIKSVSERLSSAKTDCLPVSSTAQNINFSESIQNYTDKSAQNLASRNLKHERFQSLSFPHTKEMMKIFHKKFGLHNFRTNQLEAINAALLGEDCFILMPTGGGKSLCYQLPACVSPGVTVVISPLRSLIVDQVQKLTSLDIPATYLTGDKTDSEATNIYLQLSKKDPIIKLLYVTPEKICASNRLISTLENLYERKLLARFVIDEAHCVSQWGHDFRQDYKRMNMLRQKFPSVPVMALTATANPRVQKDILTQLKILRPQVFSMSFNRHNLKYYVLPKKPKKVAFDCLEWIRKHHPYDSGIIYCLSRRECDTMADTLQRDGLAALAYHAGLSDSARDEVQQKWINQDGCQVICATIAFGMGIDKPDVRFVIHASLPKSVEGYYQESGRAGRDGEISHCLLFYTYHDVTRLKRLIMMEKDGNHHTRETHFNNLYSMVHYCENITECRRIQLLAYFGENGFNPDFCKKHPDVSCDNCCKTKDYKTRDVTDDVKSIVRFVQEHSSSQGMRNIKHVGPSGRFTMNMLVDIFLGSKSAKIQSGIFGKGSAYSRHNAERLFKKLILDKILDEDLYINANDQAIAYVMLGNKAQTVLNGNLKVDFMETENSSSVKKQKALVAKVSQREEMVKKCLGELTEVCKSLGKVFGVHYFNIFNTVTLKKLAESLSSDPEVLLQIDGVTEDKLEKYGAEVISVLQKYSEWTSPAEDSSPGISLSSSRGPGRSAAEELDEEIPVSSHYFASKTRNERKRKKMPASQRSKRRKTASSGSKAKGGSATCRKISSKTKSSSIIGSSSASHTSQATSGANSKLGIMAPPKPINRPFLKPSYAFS
How it was run: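 Forked 20-bp duplex substrate (200 nM, TAMRA/BHQ-2) plus 2 mM ATP added after 15 min compound preincubation with 50 nM enzyme, pH 8.0, poly(dI-dC) 2.5 ug/ml. Strand separation followed by fluorescence (525/598 nm) over 2 h, normalized to enzyme-free and DMSO controls.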

Measured: Potency

O=C(O)c1ccccc1Nc1cccc(OCc2ccc3ccccc3n2)c1
inactive: [1] | [2] | [3] | [4]

C[C@H](O)C(=O)C1=Nc2c(nc(N)[nH]c2=O)NC1
not listed: [7]
inactive: all other assays above

c1ccc2nc(C3=NCCN3)ccc2c1
not listed: [5] | [6]
inactive: all other assays above
